The test system of test [1] is PRMT1 (protein arginine N-methyltransferase 1). Nature of the test: small molecules binding arginine methyltransferase PRMT1 – biochemical, small-molecule microarray, 635 nm fluorescence, primary screen (AID 1088).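 Also: binding of Prmt1 protein to compounds spotted on small-molecule microarray slides.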 The following applies: higher = more signal.
Test [2] in a line: growth effects on S. cerevisiae YJM789 – YJM789 clinical isolate, OD600, 24 h, basal, primary screen (AID 1089).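 Also: growth of clinical yeast isolate S. cerevisiae YJM 789 seeded 1000 cells per well; test concentration not given here.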 Conditions: higher = more signal, called active from +8 up or from −8 down.
Test [3] in a line: S. pombe growth modifiers, basal conditions – strain 972, OD600, 24 h, no modulator, primary screen (AID 1090).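 Also: basal condition with compound alone and no growth modifier present; test concentration not given here.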 The following applies: S. pombe 972 growth, higher = more signal, called active from +8 up or from −8 down.
Test [4] is described as follows: budding yeast growth modifiers under rapamycin – strain BY4716, OD600, 96 h, primary screen (AID 1091). Also: test concentration not given here. The following applies: S. cerevisiae BY4716 + rapamycin, higher = more signal, called active from +8 up or from −8 down.
The target of test [5] is Torsin-1A-interacting protein 2 (Homo sapiens) (UniProt Q8NFQ8). Nature of the test: small molecules binding lysate-expressed LULL1 – cell lysate, human LULL1 lysate, 635/667 nm fluorescence, primary screen (AID 1092).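 Also: probe is lysate of COS7 cells overexpressing human LULL1; score merges per-feature 667 nm fluorescence with signal-to-noise.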 The following applies: small-molecule microarray, hLULL1 lysate binding, 635 nm fluorescence; higher = more signal.
Sequence of Torsin-1A-interacting protein 2 (Homo sapiens) (Q8NFQ8 whole entry, looked up): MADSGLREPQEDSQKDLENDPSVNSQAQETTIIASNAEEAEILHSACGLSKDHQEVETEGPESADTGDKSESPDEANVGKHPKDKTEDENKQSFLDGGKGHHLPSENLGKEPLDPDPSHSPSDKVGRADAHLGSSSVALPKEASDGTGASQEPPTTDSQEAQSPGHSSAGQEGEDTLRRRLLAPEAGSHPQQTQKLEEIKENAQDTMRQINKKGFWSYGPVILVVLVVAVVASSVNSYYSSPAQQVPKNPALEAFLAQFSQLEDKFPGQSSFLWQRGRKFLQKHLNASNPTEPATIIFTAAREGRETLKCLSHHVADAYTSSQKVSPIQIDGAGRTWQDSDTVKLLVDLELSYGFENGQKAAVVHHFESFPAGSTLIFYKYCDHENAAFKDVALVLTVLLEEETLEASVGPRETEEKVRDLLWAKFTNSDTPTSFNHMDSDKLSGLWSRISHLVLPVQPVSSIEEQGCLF
Test [6] can be described thus: optical density change of DRC41 E. coli – strain DRC41, OD650, 24 h, E. coli filamentation project, primary screen (AID 1093).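 Also: MC1000 strain lacking acrAB efflux and sulA so SOS filamentation is blocked; test concentration not given here.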 Conditions: E. coli DRC41 growth, higher = more signal, called active from +8 up or from −8 down.
Test [7] in a line: probe aLefty2 binding to arrayed compounds – biochemical, biotinylated probe, 635/667 nm fluorescence, primary screen (AID 1094).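 Also: score merges spot fluorescence near 667 nm with spot signal-to-noise ratio.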 Conditions: small-molecule microarray, higher = more signal.
In test [8] the test system is Noggin (protein binding on small-molecule microarray). Nature of the test: small molecules binding Noggin protein – biochemical, 635/667 nm fluorescence, primary screen (AID 1095).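 Also: score merges 667 nm feature fluorescence with signal to noise over triplicate slides.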 The following applies: 635 nm fluorescence, higher = more signal.
For test [9], the target named is Neurogenic locus notch homolog protein 3 (Homo sapiens) (UniProt Q9UM47). The test is described as follows: small molecules binding NOTCH3 protein – biochemical, 635/667 nm fluorescence, primary screen (AID 1096). The following applies: small-molecule microarray, 635 nm fluorescence, higher = more signal.
Sequence of Neurogenic locus notch homolog protein 3 (Homo sapiens) (Q9UM47 whole entry, looked up): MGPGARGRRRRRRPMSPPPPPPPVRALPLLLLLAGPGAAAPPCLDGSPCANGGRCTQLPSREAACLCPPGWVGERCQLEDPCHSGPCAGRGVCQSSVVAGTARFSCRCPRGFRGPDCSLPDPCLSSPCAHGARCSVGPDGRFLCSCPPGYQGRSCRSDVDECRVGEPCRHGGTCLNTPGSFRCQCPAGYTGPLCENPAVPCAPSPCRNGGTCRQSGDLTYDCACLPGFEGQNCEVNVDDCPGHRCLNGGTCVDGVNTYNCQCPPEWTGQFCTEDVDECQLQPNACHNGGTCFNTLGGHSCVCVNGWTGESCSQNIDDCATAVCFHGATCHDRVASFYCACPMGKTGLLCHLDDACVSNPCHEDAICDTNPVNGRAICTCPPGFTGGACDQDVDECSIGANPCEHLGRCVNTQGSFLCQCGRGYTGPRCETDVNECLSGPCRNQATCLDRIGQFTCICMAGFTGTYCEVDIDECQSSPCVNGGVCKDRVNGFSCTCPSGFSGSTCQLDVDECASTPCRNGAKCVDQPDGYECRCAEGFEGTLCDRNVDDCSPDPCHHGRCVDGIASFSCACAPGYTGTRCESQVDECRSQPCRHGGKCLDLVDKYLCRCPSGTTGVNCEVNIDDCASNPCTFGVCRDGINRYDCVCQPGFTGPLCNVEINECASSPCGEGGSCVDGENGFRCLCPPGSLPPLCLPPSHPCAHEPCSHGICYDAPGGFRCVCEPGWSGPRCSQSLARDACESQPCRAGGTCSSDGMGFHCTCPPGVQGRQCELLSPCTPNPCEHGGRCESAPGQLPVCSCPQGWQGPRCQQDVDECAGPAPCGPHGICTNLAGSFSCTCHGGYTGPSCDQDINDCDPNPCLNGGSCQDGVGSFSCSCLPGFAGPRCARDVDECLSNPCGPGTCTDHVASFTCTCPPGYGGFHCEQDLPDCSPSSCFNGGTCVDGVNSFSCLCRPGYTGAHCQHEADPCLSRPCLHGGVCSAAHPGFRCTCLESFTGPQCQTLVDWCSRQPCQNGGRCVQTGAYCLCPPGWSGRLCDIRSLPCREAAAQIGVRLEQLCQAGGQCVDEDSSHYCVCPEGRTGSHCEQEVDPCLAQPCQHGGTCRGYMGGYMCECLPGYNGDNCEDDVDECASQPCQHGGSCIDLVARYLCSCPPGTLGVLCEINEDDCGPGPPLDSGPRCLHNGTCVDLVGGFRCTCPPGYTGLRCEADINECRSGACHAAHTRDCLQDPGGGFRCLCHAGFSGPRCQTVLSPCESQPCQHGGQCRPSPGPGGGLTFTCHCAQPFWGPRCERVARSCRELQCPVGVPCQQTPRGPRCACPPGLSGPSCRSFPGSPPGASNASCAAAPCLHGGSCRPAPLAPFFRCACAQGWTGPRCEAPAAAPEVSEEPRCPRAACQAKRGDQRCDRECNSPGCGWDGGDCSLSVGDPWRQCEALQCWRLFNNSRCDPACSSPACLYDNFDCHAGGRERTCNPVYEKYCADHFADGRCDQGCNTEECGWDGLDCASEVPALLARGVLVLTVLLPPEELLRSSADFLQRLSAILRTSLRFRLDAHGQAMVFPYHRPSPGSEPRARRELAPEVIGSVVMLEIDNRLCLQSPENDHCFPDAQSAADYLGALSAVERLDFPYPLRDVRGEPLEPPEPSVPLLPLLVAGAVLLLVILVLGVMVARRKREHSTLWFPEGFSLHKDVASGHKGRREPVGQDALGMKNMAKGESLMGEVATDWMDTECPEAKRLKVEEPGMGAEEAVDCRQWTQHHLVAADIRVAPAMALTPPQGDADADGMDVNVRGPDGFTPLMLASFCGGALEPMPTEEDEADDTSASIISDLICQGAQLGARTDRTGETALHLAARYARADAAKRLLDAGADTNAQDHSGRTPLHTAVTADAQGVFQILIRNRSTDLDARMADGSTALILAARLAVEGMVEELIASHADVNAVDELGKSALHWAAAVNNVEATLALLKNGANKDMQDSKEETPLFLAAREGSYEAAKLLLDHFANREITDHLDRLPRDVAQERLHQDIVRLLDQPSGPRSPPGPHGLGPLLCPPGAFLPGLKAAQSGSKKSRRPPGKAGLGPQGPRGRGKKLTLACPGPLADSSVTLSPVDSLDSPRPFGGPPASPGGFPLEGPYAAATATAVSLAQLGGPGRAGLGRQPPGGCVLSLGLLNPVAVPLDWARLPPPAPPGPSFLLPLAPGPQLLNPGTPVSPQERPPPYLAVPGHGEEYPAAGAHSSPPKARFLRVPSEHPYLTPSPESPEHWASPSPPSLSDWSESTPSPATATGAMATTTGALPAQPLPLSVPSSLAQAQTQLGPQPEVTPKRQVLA
A short description of test [10]: probe aEGFR binding to arrayed compounds – biochemical, biotinylated probe, 635/667 nm fluorescence, primary screen (AID 1097).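 Also: probe is a biotinylated anti-EGFR antibody binding compounds printed on slides; score combines fluorescence near 667 nm and signal to noise of each spot.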 The following applies: small-molecule microarray, higher = more signal.
Test [11] deals with Plasmodium falciparum Sir2 (PF13_0152, Sir2A). Nature of the test: Plasmodium falciparum Sir2A binding compounds – biochemical, small-molecule microarray, 635 nm fluorescence, primary screen (AID 1098).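 Also: score merges spot fluorescence intensity with its signal-to-noise ratio.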 The following applies: fluorescence 635 nm, higher = more signal.
Test [12] in a line: probe aDKK1 binding to arrayed compounds – biochemical, biotinylated probe, 635/667 nm fluorescence, primary screen (AID 1099).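 Also: score merges 667nm spot fluorescence with signal to noise across triplicate slides; reference of the scale not given here.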 The following applies: small-molecule microarray, higher = more signal.
Test [13] in a line: probe aCHRDL2 binding to arrayed compounds – biochemical, biotinylated probe, 635/667 nm fluorescence, primary screen (AID 1100). Conditions: small-molecule microarray, higher = more signal.
A short description of test [14]: change in splice reporter luminescence, either direction, cell-based, HEK293, spliceosome inhibition project, primary screen (AID 1101).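 Also: HEK293 cells carrying a splicing-competent luciferase reporter gene; test concentration not given here.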 The following applies: HEK293 splicing luciferase reporter, 24 h, higher = more signal, called active from +8 up or from −8 down. On the technique in general: In a reporter assay the amount or activity of a reporter protein is the signal.

The target in test [15] is Fibroblast growth factor 10 (Homo sapiens) (UniProt O15520). Nature of the test: compounds binding fibroblast growth factor 10 – biochemical, small-molecule microarray, 635 nm fluorescence, primary screen (AID 1102). The following applies: FGF10 binding, fluorescence 635 nm, higher = more signal.
Sequence of Fibroblast growth factor 10 (Homo sapiens) (O15520 whole entry, looked up): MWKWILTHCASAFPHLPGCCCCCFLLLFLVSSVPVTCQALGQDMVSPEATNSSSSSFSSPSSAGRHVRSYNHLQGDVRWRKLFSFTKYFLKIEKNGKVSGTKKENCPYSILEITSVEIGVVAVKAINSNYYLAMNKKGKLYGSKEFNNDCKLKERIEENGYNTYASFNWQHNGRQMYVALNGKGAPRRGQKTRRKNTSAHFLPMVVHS
In test [16] the test system is glycogen synthase kinase-3 (GSK3A per assay name; protocol says GSK3B). The test is described as follows: compounds binding glycogen synthase kinase-3 – biochemical, small-molecule microarray, 635 nm fluorescence, GSK3A, primary screen (AID 1103). Also: the record names both GSK3A and GSK3B. Conditions: fluorescence 635 nm, higher = more signal.
Test [17] addresses Epidermal growth factor receptor (Homo sapiens) (UniProt P00533). The test is described as follows: compounds binding epidermal growth factor receptor – biochemical, small-molecule microarray, 635 nm fluorescence, primary screen (AID 1104).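 Also: score merges 667 nm emission intensity with spot signal to noise over triplicate slides.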 The following applies: EGFR binding, higher = more signal.
In test [18] the target is Follistatin-related protein 3 (Homo sapiens) (UniProt O95633). Nature of the test: compounds binding follistatin-related protein 3 – biochemical, small-molecule microarray, 635 nm fluorescence, primary screen (AID 1105).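 Also: score merges emission near 667 nm and signal to noise per printed spot across three slides.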 Conditions: FSTL3 binding, higher = more signal.
Sequence of Follistatin-related protein 3 (Homo sapiens) (O95633 whole entry, looked up): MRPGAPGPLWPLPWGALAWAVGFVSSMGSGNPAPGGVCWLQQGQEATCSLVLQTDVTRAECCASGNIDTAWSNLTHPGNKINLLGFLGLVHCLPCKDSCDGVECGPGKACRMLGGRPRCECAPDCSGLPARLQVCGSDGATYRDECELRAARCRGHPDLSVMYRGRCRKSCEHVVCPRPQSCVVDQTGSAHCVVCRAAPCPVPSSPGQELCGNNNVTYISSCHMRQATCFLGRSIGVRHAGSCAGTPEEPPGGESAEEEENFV
Test [19] concerns the target Dickkopf-related protein 1 (Homo sapiens) (UniProt O94907). The test is described as follows: small molecules binding DKK1 protein – biochemical, small-molecule microarray, 635 nm fluorescence scan, primary screen (AID 1106).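 Also: score merges emission near 667 nm with signal to noise over three replicate slides.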 Conditions: higher = more signal.
For test [20], the system named is Inhibin beta A chain (activin A). The test is described as follows: small molecules binding activin A – biochemical, small-molecule microarray, 635 nm fluorescence scan, primary screen (AID 1107).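 Also: mouse activin A protein probed at 4.33 µg/mL on printed slides; score merges bound-protein fluorescence near 667 nm with spot signal-to-noise.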 Conditions: INHBA, higher = more signal.

SMILES strings stand for the structures. Activity calls are given as the source filed them.

The record followed here is PubChem BioAssay.

Sequence of Dickkopf-related protein 1 (Homo sapiens) (O94907 whole entry, looked up): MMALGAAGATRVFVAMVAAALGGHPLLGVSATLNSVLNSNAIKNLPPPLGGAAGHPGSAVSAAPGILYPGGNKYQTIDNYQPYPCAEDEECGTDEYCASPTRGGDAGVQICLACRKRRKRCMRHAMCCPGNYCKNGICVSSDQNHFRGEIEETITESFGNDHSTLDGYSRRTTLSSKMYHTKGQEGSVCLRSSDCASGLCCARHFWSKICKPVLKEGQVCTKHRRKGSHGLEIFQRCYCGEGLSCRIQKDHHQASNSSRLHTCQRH
Sequence of Epidermal growth factor receptor (Homo sapiens) (P00533 whole entry, looked up): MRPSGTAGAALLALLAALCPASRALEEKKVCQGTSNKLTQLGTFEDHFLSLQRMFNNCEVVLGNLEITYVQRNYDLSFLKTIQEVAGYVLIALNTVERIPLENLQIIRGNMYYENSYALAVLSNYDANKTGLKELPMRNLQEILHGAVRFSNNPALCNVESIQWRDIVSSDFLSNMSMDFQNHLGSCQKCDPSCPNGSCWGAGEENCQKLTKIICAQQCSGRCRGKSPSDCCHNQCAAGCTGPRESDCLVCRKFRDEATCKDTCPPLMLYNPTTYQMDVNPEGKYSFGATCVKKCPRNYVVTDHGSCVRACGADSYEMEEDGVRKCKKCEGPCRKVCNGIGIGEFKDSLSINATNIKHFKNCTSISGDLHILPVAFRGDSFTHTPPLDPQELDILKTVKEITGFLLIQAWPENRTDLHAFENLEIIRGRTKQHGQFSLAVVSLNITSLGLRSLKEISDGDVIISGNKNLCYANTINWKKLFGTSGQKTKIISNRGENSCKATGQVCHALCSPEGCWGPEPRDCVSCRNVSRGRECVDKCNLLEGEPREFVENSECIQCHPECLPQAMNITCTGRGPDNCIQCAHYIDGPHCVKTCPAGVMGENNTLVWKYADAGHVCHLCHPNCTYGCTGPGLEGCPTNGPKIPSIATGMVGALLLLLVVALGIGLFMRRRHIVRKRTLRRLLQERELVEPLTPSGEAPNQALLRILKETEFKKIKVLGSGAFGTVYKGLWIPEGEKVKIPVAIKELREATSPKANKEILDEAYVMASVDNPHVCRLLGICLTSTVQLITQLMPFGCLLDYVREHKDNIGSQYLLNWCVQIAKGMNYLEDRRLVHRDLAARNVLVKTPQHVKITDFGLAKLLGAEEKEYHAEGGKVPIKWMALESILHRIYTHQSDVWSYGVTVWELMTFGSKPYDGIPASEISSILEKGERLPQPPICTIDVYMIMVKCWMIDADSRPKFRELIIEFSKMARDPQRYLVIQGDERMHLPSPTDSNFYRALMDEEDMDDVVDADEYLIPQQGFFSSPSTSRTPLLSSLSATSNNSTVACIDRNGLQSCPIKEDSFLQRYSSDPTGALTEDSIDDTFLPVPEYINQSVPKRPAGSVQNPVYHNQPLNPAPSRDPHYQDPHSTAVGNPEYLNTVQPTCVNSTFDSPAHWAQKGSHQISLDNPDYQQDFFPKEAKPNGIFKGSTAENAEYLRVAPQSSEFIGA

Regarding `O=C1[C@H]2CCn3c(=O)n(-c4ccccc4)c(=O)n3[C@H]2[C@H](O)[C@@H]2O[C@H]12`, the composite z-score in test [1] is -0.0775; in test [5], -0.29; in [7], -0.225; in test [8] it was 0.224; in [9] it was -0.281; in test [10] it was -0.181. Also, the composite z-score in test [11] was 0.784; in test [12], -0.418; in test [13], -0.438; in [15] it was 0.837; in test [16] it was 0.381; in test [17] it was 0.299. Also, the composite z-score in test [18] turned out to be 0.148; in test [19] it was 0.427; in [20], 0.269. Also, the z-score in [2] was 0.689 (inactive); in test [3], -0.41 (inactive); in [4] it was -0.206 (inactive); in [6], -0.0475 (inactive); in test [14] it was 0.583 (inactive).
For `CC1(C)O[C@H]2O[C@H]([C@H](O)CON=C3[C@H]4CCn5c(=O)n(-c6ccccc6)c(=O)n5[C@H]4[C@H](O)[C@@H]4O[C@H]34)[C@H](O)[C@H]2O1`, the composite z-score in test [1] was -0.626; in test [5], -0.122; in test [7] it was -0.212; in test [8] it was 0.426; in test [9], -0.412; in test [10], -0.219. Also, the composite z-score in test [11] was 0.378; in test [12] it was -0.179; in test [13], -0.181; in test [15], 0.174; in test [16], 0.085; in test [17], 0.249. The composite z-score in test [18] is 0.422; in test [19] it was 0.0043; in test [20], 0.695. Moreover, the z-score in test [2] was -0.638 (inactive); in test [3], -0.347 (inactive); in [4] it was -0.215 (inactive); in [6] it was 0.321 (inactive); in test [14] it was 0.407 (inactive).
As for `CO[C@H]1COC(=O)[C@H](CCSC)NC(=O)CC=C[C@@H](C)[C@H](OC)COC(=O)[C@@H](OCc2ccccc2)C=C[C@@H]1C`, the composite z-score in test [1] was 1.56; in [5], -1.05; in [7] it was -0.0131; in [8], 1.39; in [9] it was 0.472; in test [10] it was -0.0531. In addition, the composite z-score is 0.988 in [11]; -0.488 in [12]; -0.513 in test [13]; 0.605 in test [15]; 0.751 in test [16]; 0.975 in [17]. The composite z-score was found to be 0.922 in test [18], 1.38 in test [19] and 0.824 in [20]. Moreover, the z-score in test [2] is -0.772 (inactive); in [3], -0.282 (inactive); in [4], -1.65 (inactive); in test [6], -0.317 (inactive); in [14], 0.45 (inactive).
With `COc1ccc(OC[C@H]2CN3[C@@H](CC[C@@H](C)[C@@H]3c3ccc(Br)cc3)C(=O)O2)cc1`, the composite z-score in [1] is 0.591; in test [5], 0.184; in test [7], -0.198; in [8] it was 0.318; in [9], -0.175; in test [10], -0.0082. For the same compound, the composite z-score in [11] is 0.233; in [12], -0.278; in [13] it was -0.345; in test [15], 0.0848; in [16] it was 0.16; in [17] it was 0.204. The composite z-score stood at 0.142 in [18], 0.344 in [19] and 0.607 in test [20]. In addition, the z-score in [2] was -0.313 (inactive); in test [3] it was -0.237 (inactive); in test [4], 0.179 (inactive); in [6], -0.915 (inactive); in [14] it was -0.319 (inactive).
`CCc1cc2c(nc1CC)CCN(CCC(C)=NOCC[C@@H]1C=C[C@H](OC(C)=O)[C@@H](COC(C)=O)O1)C2`: the composite z-score in test [1] is 1.54; in test [5], 0.796; in [7], 0.251; in test [8], 1.21; in test [9] it was 0.546; in [10], 0.0579. Further, the composite z-score is 1.05 in test [11]; 0.0092 in test [12]; 0.343 in test [13]; -0.0488 in test [15]; 0.459 in test [16]; 0.789 in test [17]. For the same compound, the composite z-score in test [18] was found to be 0.332; in [19], 0.301; in test [20], 1.29. Moreover, the z-score in [2] is -0.391 (inactive); in test [3], 0.591 (inactive); in test [4] it was 0.521 (inactive); in test [6], 0.956 (inactive); in [14], 0.192 (inactive).
